esBAF inh = blocks esBAF chromatin remodeling in mouse ES cells | Bmi1-luciferase knock-in reporter, 24 h; 100% = twice the neutral-well signal | reporter increase, % at 12.5 µM | 350,000 tested, 2% active; in the data active = activation above about 40%; inconclusive = no clear call, values can overlap the other calls;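 also: 0% = median of the plate's neutral control wells and 100% = double that signal; a rise in the Bmi1 reporter signal indicates esBAF inhibition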
MITF TRPM1 inh = inhibitors of MITF-driven TRPM1 promoter in melanoma cells | SK-MEL-5 TRPM1 promoter luciferase, 24 h | inhibition, % at 12.5 µM | 330,000 tested, 0.83% active | AID 488899;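 active = mean inhibition across replicates of 60% or more, whatever share of single replicates reaches that level; inconclusive = some that reach 60%, reason not given; inactive = mean inhibition across replicates below 60%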
EBV LMP1 NFkB = Epstein-Barr LMP1 NF-kappaB reporter inhibition | LMP1-induced NF-kappaB luciferase reporter cells, luminescence | inhibition, % at 12.5 µM | 350,000 tested, 0.69% active | AID 504558; in the data active = inhibition above about 41%; inconclusive = no clear call, values can overlap the other calls;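 also: 0% = neutral control wells and 100% = reference inhibitor control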
Wnt bcat act = Wnt/beta-catenin pathway activation; activation, % at 9.35 µM; 300,000 tested, 1.2% active; Wnt/beta-catenin reporter cell assay, activator, plate reader; in the data active = activation above about 30%, passing the limit was not always enough; inconclusive = no clear call, values can overlap the other calls;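 also: 0% = neutral control wells and 100% = positive control wells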
MITF TRPM1 HTS = MITF TRPM1 promoter activation in melanoma cells. AID 588334. 300,000 tested, 0.75% active. activation, % at 12.5 µM. SK-MEL-5 TRPM1-promoter luciferase, 24 h; % of positive control, neutral wells = 0;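 active = mean activation of at least 80% with every replicate also reaching 80%; inconclusive = mean reaches 80% but some replicate falls short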;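 also: 0% = neutral control wells and 100% = parthenolide positive control wells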
Statin myotox sup = protects C2C12 myotubes from simvastatin toxicity; ATP luminescence, 48 h; scaled: DMSO 0, geranylgeraniol control 100; rescue of ATP level, % at 7.49 µM; 330,000 tested, 0.78% active; AID 602340;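 active = mean ATP rescue above about 67%, or every replicate alone reaching that limit, limit read from the data, passing the limit was not always enough; inconclusive = no clear call, values can overlap the other calls; inactive = mean under the limit and some replicate under it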;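 also: myotubes were challenged with 10 µM simvastatin during compound exposure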
An asterisk follows results filed as active; ? = inconclusive; · = not tested or not shown. This is a sample that favours compounds with a hit; in the whole collection about 4% have one here.

SMILES	esBAF inh	MITF TRPM1 inh	EBV LMP1 NFkB	Wnt bcat act	MITF TRPM1 HTS	Statin myotox sup
C/C(=N/OC(=O)c1ccc(C)cc1)c1cccs1	-2	11	2	-2	·	11
Cc1noc(C)c1NC(=O)N(C)C[C@H]1Oc2c(NS(C)(=O)=O)cccc2C(=O)N([C@H](C)CO)C[C@@H]1C	-2	·	·	·	·	·
COc1ccc(-c2coc3cc(O[C@@H]4O[C@H](CO)[C@@H](O)[C@H](O)[C@H]4O)ccc3c2=O)cc1	64*	-56	-19	?	57	-6
Cc1ccc(C)c(OCc2cc(C(=O)N3CC[C@@H]4CCCC[C@H]4C3)no2)c1	54*	-24	-22	17	22	-6
CCOC(=O)CSc1nsc(SCC(=O)OCC)c1C#N	-3	-4	1	-2	4	-4
CCn1c2ccccc2c(=O)c2ccccc21	-3	0	-1	-1	6	-26
Cc1ccc(N2CCN(/N=C/c3ccncc3)CC2)cc1	3	0	-8	-2	-1	-3
O=C(O)c1ccc(N2C(=O)CSC2c2cccc([N+](=O)[O-])c2)cc1 (configuration not stated)	-3	0	-4	-1	5	-22
O=C(O)c1ccccc1-n1ncc2c1/C(=C/c1ccc(Cl)cc1)CC2	·	·	·	4	·	·
CC(=O)c1ccc(-c2ccc([C@H]3[C@H]4C=CC[C@@H](C)[C@@H]4C(=O)N3Cc3ccccc3)c(F)c2)cc1	0	-4	-11	5	5	6
OCCN(CCO)CC(O)COc1ccc(C23CC4CC(CC(C4)C2)C3)cc1 (configuration not stated)	·	51	42*	-18	-50	·
C[C@@H]1CN([C@@H](C)CO)C(=O)c2cc(-c3ccc(C#N)cc3)cnc2O[C@@H]1CN(C)Cc1ccncc1	-7	·	·	·	·	-27
CCN(CC)C(=O)[C@H]1C[C@H](CC(=O)NCCCn2ccnc2)C(=O)N2CCc3c([nH]c4cc(-c5ccco5)ccc34)[C@]12C	-4	1	5	-1	-3	6
CCN1CCN(C(=O)c2ccc(COc3cccc(Cl)c3)o2)CC1	·	-9	-4	13	11	·
Cc1onc(-c2ccccc2)c1C(=O)OCC(=O)Nc1ccc2c(c1)OCO2	1	·	0	-1	?	102*
CCCCc1nc2cc(C(=O)N(C)C3CCOCC3)ccc2o1	94*	-83	-22	?	77	-2
Oc1ccccc1/C=N/NC(=S)NC1CC2CCC1C2 (configuration not stated)	66*	-44	-12	23	43	1
Clc1ccc(-c2nnc(CCc3ccccc3)o2)c(Cl)c1	60*	-84	-43	20	?	0
O=C(c1ccc(F)cc1)c1ccc(N2CCCC2)cc1	65*	-51	-27	5	55	-1
O=C(O)c1cccc(-c2csc(C(O)c3cccc(Cl)c3)n2)c1 (configuration not stated)	48*	·	·	-1	·	0
Cn1cnc(S(=O)(=O)N[C@H]2CC[C@H](CC(=O)Nc3ccc(-c4ccccc4)cc3)O[C@@H]2CO)c1	10	·	·	·	·	10
CCOC(=O)CN1C(=O)S/C(=C/c2ccc3c(c2)n(C)c(=O)n3C)C1=O	46*	-48	-8	·	46	6
Cc1[nH]nc(N=CC2=C(O)CC(C)(C)CC2=O)c1-c1ccccc1	45*	-20	-4	-4	23	-2
O=C(Nc1ccc2c(c1)OCO2)c1cccc(F)c1	·	-66	-17	?	71	·
CCN(CC)CCOc1ccc(Br)cc1	-2	-8	-14	-2	10	7
SMILES	esBAF inh	MITF TRPM1 inh	EBV LMP1 NFkB	Wnt bcat act	MITF TRPM1 HTS	Statin myotox sup
Cc1cc2oc(=O)cc(CN3CCC(C)CC3)c2cc1C	41*	-63	-19	5	68	-7
Cc1ccc(-c2nnc(-c3cccc(Br)c3)o2)cc1	·	-48	-40	52*	53	·
N#C[C@H]1[C@H](c2ccc(-c3ccc(F)cc3)cc2)[C@@H](CO)N1C(=O)Cc1ccccc1	9	·	·	·	·	70*
c1ccc(CCc2nc(-c3ccccn3)no2)cc1	35	-117	-23	·	128*	3
Cc1nc([N+](=O)[O-])c(Sc2nc3ccccc3n2C)n1Cc1ccccc1	·	63*	-1	·	-59	·
COc1ccc(CC(=O)Nc2cccc(-c3cn4ccccc4n3)c2)cc1	·	-36	-3	6	39	·
Cc1ccc2c(c1)c1ccc3c(c1n2C)C(=O)C=CC3=O	-43	93*	-69	6	-92	-222
CN1CCN(/N=C/c2ccc(N(C)c3ccccc3)cc2)CC1	-4	1	4	-1	-1	3
OCc1cc(Br)ccc1OCc1nc2ccccc2s1	77*	-63	-43	·	75	-8
Cc1cccc2sc(N3CCN(C(=O)C4COc5ccccc5O4)CC3)nc12 (configuration not stated)	-4	-2	-6	1	6	27
CN(C(=O)c1ccco1)c1nnc(-c2ccc(F)cc2)s1	58*	-96	-28	7	100*	3
CCOc1cc(/C=C2\C(=N)N3N=C(S(=O)(=O)CC)SC3=NC2=O)ccc1OC(=O)c1ccco1	-2	0	-4	1	0	-13
CCC1C(=O)NCCN1C(=O)c1cc(COc2cc(C)ccc2C)on1 (configuration not stated)	2	-10	0	0	7	-6
COc1ccc(Nc2ncc(C(=O)N3CCN(c4ccc(F)cc4)CC3)c3ccccc23)cc1	6	9	5	-5	-6	157*
CCc1ccc(CNc2ccc3c(c2)ncn3C)cc1	·	-74	-20	?	71	·
Cc1nc(-c2ccc(NC(=O)c3ccccc3Br)cc2)cs1	·	-71	-23	65*	?	·
CC1CCN(CC(=O)Nc2cc(C(F)(F)F)ccc2Cl)CC1	·	-15	-11	-1	20	·
O=C(CNS(=O)(=O)c1ccccc1)NCc1ccco1	-1	14	-1	5	-15	12
CC1C(=O)N2CCCc3cc(S(=O)(=O)N4CCCCC4)cc1c32 (configuration not stated)	0	-2	-1	1	7	0
CC(=O)c1ccccc1NC(=O)COC(=O)c1c(C)nn(-c2ccccc2)c1C	33	-33	-4	42*	29	-1
COc1ccc(/C=C/C(=O)Nc2ccccc2)cc1OC	·	-86	-8	10	90*	·
O=S(=O)(Nc1ncccn1)c1ccc(NC(=S)NCc2ccco2)cc1	·	6	-24	-3	-3	·
COC(=O)C1=C(C)NC2=C(C(=O)CC(C)(C)C2)C1c1cccc(C)n1 (configuration not stated)	1	0	2	·	-1	-3
c1ccc(-n2cnnc2SCc2cn3cccnc3n2)cc1	-4	1	-3	·	2	86*

Assay outcomes as filed in PubChem.
